Sampled rows, rich in hits. Any-hit rate of the full collection: about 3.2%.
Vaccinia Venus – inhibitors of vaccinia virus (Venus reporter); 330,000 compounds, 0.46% hits; AID 720580; Potency, µM (highest dose often 36.5 µM), without a hit: at the top dose activity change, negative = inhibition, usual class: inhibitors; Vaccinia virus Venus reporter expression, fluorescence; calls by dose curve; tested in A549 cells; also: nearly all actives have a fitted effect of over 30% in size
VACV mCherry inh – inhibitors of vaccinia virus infection (mCherry reporter signal) | Vaccinia virus mCherry reporter infection, fluorescence | 310,000 compounds, 0.63% hits | Potency, µM (doses to about 36.5 µM), for inactives: at the highest dose activity change, negative = inhibition, hits mostly inhibitors | AID 720579; calls by dose curve; tested in A549 cells; also: nearly all actives have a fitted effect of over 35% in size
Lassa entry inh – inhibitors of Lassa virus binding or cell entry | Lassa virus pseudotype entry inhibition, cell reporter | Potency, µM (highest dose often 37.9 µM), inactives show at the top dose activity change, negative = inhibition, hits mostly inhibitors | 300,000 compounds, 1.2% hits; calls by dose curve; tested in HEK293 cells; also: nearly all actives have a fitted effect of over 50% in size
FMDV antiviral – foot and mouth disease virus antiviral activity; 410,000 compounds, 1.2% hits; FMDV antiviral cell-based qHTS; AID 1159524; Potency, µM (doses to about 57.9 µM), without a hit: top-dose activity change, negative = inhibition, hits mostly inhibitors; calls by dose curve; tested in HEK293T cells; also: read-out not given here; nearly all actives have a fitted effect of over 45% in size
MARV entry inh – blocks Marburg virus binding to or entry into cells; Marburg virus pseudotyped entry inhibition, cell reporter; Potency, µM (highest dose often 37.8 µM), inactives show at the top dose activity change, negative = inhibition, usual class: inhibitors; 300,000 compounds, 1.8% hits; AID 540276; calls by dose curve; tested in HEK293 cells
Starred values were filed as active, the others as inactive; i = inactive; ? = inconclusive; . = no result given; [ ] = another dose, or the depositor's remark. % is scaled to controls: 0 for no effect and ±100 for the full control effect; potency is read from the fitted curve at half-maximal effect.

SMILES	Vaccinia Venus	VACV mCherry inh	Lassa entry inh	FMDV antiviral	MARV entry inh
COc1cc(-c2cc(C)c3c(OC)ccc(OC)c3n2)cc2c1OCCN(C(=O)CCn1ccc(C)n1)C2	-2%	-12%	.	-13%	.
CCN(CC)S(=O)(=O)c1ccc2c(c1)c(=O)c(C(=O)NCCOC)cn2C	.	.	-1%	1%	-8%
O=C(c1ccco1)N1CCN(c2ncnc3scc(-c4cccs4)c23)CC1	.	.	?	22µM*	-8%
O=C(c1ccccc1Oc1ccc([N+](=O)[O-])cc1)N1CCOCC1	.	.	.	-21%	.
Cc1ccc(C)c(C(Nc2ccccc2)c2ccc3ccc(C)nc3c2O)c1 (stereo not given)	?	7.9µM*	.	6%	.
OC(CN1C=CCc2ccccc21)c1ccc(Cl)cc1Cl (stereo not given)	-15%	16%	.	.	.
Oc1c(C(Nc2nccs2)c2ccc(C(F)(F)F)cc2)ccc2cccnc12 (stereo not given)	?	7.1µM*	?	?	4.5µM*
Cc1ccc(NC(=O)ON=C2CCCC2)cc1	-15%	-6%	1.4µM*	-5%	10µM*
Cc1ccc2cc(C3CC(c4ccco4)=NN3S(=O)(=O)c3ccccc3)c(Cl)nc2c1 (stereo not given)	.	.	16µM*	-11%	2.6µM*
O=S(=O)(/C(=C\c1ccc(C(F)(F)F)cc1)c1nc2ccccc2[nH]1)c1ccccc1	?	?	3.5µM*	11µM*	4µM*
COC(=O)Cc1ccc(NC(=O)c2ccc3c(c2)C(=O)N(Cc2cccnc2)C3=O)cc1	-21%	i	-2%[46.1 µM]	?	0%[46.1 µM]
CCCCN1C(=O)c2ccc(C(=O)Nc3ccc(C)c(S(=O)(=O)N(C)C)c3)cc2C1=O	-11%	-14%	-28%	18µM*	?
CCOC(=O)/C(=C\c1ccc(N2CCC(c3ccccc3)=N2)cc1)C(C)=O	1%	-10%	7.9µM*	14%	2.8µM*
COc1cc2nc(N(C)C)c(CNC3CCOC(C)(C)C3)cc2c(OC)c1OC (stereo not given)	13%	-4%	.	-12%	.
COC(=O)/C=C1\N/C(=N\c2nc(C)cc(C)n2)N(c2ccc(Cl)cc2)C1=O	-14%	?	-3%	-48%	6%[14.2 µM]
CC(C)CCNC(=O)/C=C/c1ccc(Br)cc1	-7%	-16%	1.6µM*	20%	?
O=C(c1ccco1)N1CCN(Cc2nc3cc(Cl)ccc3c(=O)[nH]2)CC1	0%	i	-2%	-11%	9%
COC(=O)Nc1nc2ccccc2[nH]1	-17%	?	-3%	20%	20%
Cc1c(Cl)cccc1NC(=O)CSc1nc2ncccc2o1	-4%	14%	-15%[46.1 µM]	6%	.
COc1ccc(/C=N/NC(=O)c2[nH]c3ccc(Br)cc3c2-c2ccccc2)c(C(=O)O)c1OC	?	i	-27%	-16%	-24%[46.1 µM]
Cc1ccc(N2C(=O)c3ccccc3C2O)nc1 (stereo not given)	.	.	3.7µM*	.	2.1µM*
Cn1cc(CN2CCCC(CO)(Cc3ccccc3)C2)c2ccccc21 (stereo not given)	3%	-16%	?	?	1µM*
CCc1ccc(/C=c2\s/c(=C\C(=O)C(C)(C)C)[nH]c2=O)cc1	-25%	.	?	-22%	3%[46.1 µM]
CC(C)C(=O)N1CCC(CN=Cc2c(O)n(C3CCCCC3)c(=O)n(C3CCCCC3)c2=O)CC1	?	-4%[1.46 µM]	14µM*	?	?
Fc1cccc(NCCc2c[nH]c3ccccc23)n1	?	-29%	.	38%	.
SMILES	Vaccinia Venus	VACV mCherry inh	Lassa entry inh	FMDV antiviral	MARV entry inh
Cc1[nH]nc(-c2cccnc2)c1N=NN(C)C	?	?	?	?	7.1µM*
O=C(Nc1ccc(Cl)cc1)C1=Cc2cc(Cl)ccc2OC1	?	-20%[1.46 µM]	8%	?	1%
O=C(c1cccs1)N1C[C@@H](n2cc(C3CC3)nn2)[C@@H](O)C[C@@H]1c1ccc(Cl)cc1	.	.	8%[46.1 µM]	.	.
COc1cccc(NC(=O)CSCc2cc(=O)c3ccc(C)c(C)c3[nH]2)c1	-8%	2%	13%[46.1 µM]	8%	.
CCOc1ccc2nc(NC(=O)c3ccccn3)sc2c1	?	7.9µM*	?	-84%	?
CCOC(=O)N1C(=O)[C@](c2ccc(Cl)cc2)(C(C)C)N1C(=O)OCC	?	10µM*	.	28µM*	.
C=C[C@@]1(C)CC[C@H](O)[C@H]2C(=O)CCC[C@H]21	.	.	.	.	-28%[14.2 µM]
CCOC(=O)/C=C(\C)Sc1cc(O)c2ccccc2c1O	.	.	.	28µM*	.
